Only some compounds are listed: those with a hit (about 17% of all), similar ones and a draw of the others.
TGFb SMAD3 inh: qHTS for Inhibitors of TGF-b | HepG2 CAGA-GFP TGF-b/SMAD3 reporter, GFP fluorescence, 18 h; TGF-beta stimulated, 500 pg/mL final | AID 588855, 2011 | Potency, µM (series often up to 46.1 µM), inactives show at the highest dose activity, negative = inhibition, most hits filed as inhibitors | 410,000 compounds, 1.2% hits; further: on the % scale 0 is the no-effect control and ±100 the full control effect; nearly all actives have a fitted effect of over 65% in size
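Read-out: total well GFP (ex488/em500-530) summed from mean per-cell fluorescence. Cells: HEPG2 CAGA-GFP, 1% FBS DMEM, 18 h at 37 degrees C with 500 pg/mL final TGF-beta. Unstimulated wells served as the full-inhibition control; stimulated DMSO wells = 0%.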
HepG2 tox: qHTS for Inhibitors of TGF-b: Cytotox Counterscreen | Potency, µM (series often up to 46.1 µM), inactives show top-dose activity change, negative = cytotoxicity, usual class: cytotoxic | HepG2 CAGA-GFP viability, ATP luminescence, 18 h | AID 588856, 2011 | 410,000 compounds, 0.76% hits
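CellTiter-Glo luminescence gave cytotoxicity after 18 hours at 37 degrees C. The cells were HepG2 CAGA-GFP in 1% FBS DMEM, stimulated with 500 pg/mL TGF-beta after compound addition. %Activity was normalised to no-cell wells (complete cell-killing) and DMSO (no toxicity), and curves were fitted and classified.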
ATXN2 expr inh: Primary qHTS for Inhibitors of ATXN expression; Potency, µM (series often up to 57 µM), without a hit: at the top dose activity change, negative = inhibition, actives largely listed as inhibitors; 360,000 compounds, 0.72% hits; HEK-293 ATXN2-luciferase reporter, luminescence, 24 h; further: on the % scale 0 is the no-effect control and ±100 the full control effect; nearly all actives have a fitted effect of over 55% in size
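ATXN2-luciferase reporter cells (luciferase flanked by upstream and downstream ATXN2 gene portions) were treated 24 h at 37 °C with compounds at up to 57 uM. SteadyGlo luminescence gave expression; GF-AFC fluorescence gave viability.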
DT40 TDP1 no CPT: qHTS for Inhibitors of human tyrosyl-DNA phosphodiesterase 1 (TDP1): qHTS in cells in absence of CPT; DT40 Tdp1-/- hTDP1 cells, no CPT, ATP luminescence, 48 h; Potency, µM (series often up to 46.2 µM), for the others: at the top dose activity change, negative = growth inhibition, hits mostly inhibitors; 420,000 compounds, 15% hits; AID 686978, 2013; further: on the % scale 0 is the no-effect control and ±100 the full control effect; nearly all actives have a fitted effect of over 55% in size
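DT40 Tdp1-/-;hTDP1 cells, no CPT (DMSO vehicle only), 400 cells/well; compounds pin-transferred; ≥48 hr, 37 °C; CellTiter-Glo 30 min RT dark, luminescence read.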
ATXN viability: Viability Counterscreen for Primary qHTS for Inhibitors of ATXN expression; S2 cells (HEK-293 line with an ATXN2-luciferase reporter) viability, CellTiter-Fluor protease fluorescence, 24 h; Potency, µM (top dose mostly 56.7 µM), actives largely listed as cytotoxic; 400,000 compounds, 0.49% hits; AID 651635, 2014; further: nearly all actives have a fitted effect of over 40% in size
TDP1 cell CPT: qHTS for Inhibitors of human tyrosyl-DNA phosphodiesterase 1 (TDP1): qHTS in cells in presence of CPT; chicken DT40 Tdp1-/-;hTDP1 cells + 20 nM CPT, ATP luminescence, 48 h; Potency, µM (highest dose often 46.2 µM), without a hit: at the top dose activity change, negative = growth inhibition, actives largely listed as inhibitors; 420,000 compounds, 12% hits; AID 686979, 2013; further: on the % scale 0 is the no-effect control and ±100 the full control effect; nearly all actives have a fitted effect of over 55% in size
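Cell growth measured by CellTiter-Glo luminescence after a minimum 48 h, 37 C compound exposure with 20 nM CPT in Tdp1-knockout DT40 cells stably expressing hTDP1, seeded 400/well; qHTS titration format.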
* = called active by the depositor; i = inactive; ? = inconclusive; · = no result shown; [ ] = remark or other dose. The call rests on the fitted dose curve; in most records, active means well fitted curve in the direction sought with a large enough effect; inconclusive means small, poorly fitted or top-dose-only effect, or another doubt; inactive means no such curve, though single readings can be large; an effect the other way counts as inactive or inconclusive. Potency means the concentration at half of the fitted maximal effect.

SMILES	TGFb SMAD3 inh	HepG2 tox	ATXN2 expr inh	DT40 TDP1 no CPT	ATXN viability	TDP1 cell CPT
CCOC(=O)c1sc(NC(=O)c2cccc(S(=O)(=O)N3CCc4ccccc43)c2)c(C#N)c1C	?	-27%	?	2.9µM*	i	5.8µM*
CCOC(=O)[C@H]1[C@H]2COc3ccc(OC)cc3[C@@H]2N2C(=O)c3cc(C)ccc3NC(=O)[C@@]12C	10%	2%	5%	1%	i	-30%
Cc1ccc2ccccc2[n+]1[O-]	-1%	4%	·	-5%	·	-4%
O=c1oc2ccccc2c(Nc2ccc(O)cc2)c1[N+](=O)[O-]	-14%	-8%	-14%	-15%	i	?
CC1(C)CC(=O)C(C(C2=C(O)CC(C)(C)CC2=O)c2ccc(Br)s2)C(=O)C1 (stereo not given)	10µM*	-3%	?	7.3µM*	?	13µM*
CC(C)Cn1c2c(c(O)c(C(=O)Nc3nccs3)c1=O)CCCC2	0%	-1%	-5%	?	i	16µM*
CC(C)c1cnc2c(c1SCc1cccc(F)c1)c(=O)n(C)c(=O)n2C	0%	-22%	·	23µM*	·	16µM*
Cc1ccc(C)c(Nc2cc(C(=O)NC3CCCCC3)c3ccccc3n2)c1	5%	16%	5%	-29%	i	-24%
Fc1ccc(-c2csc(Nc3ccccn3)n2)cc1	?	-37%	28%	?	i	16µM*
NC1CCN(c2nc3c(cc2F)c(=O)c(C(=O)O)cn3-c2ccc(F)cc2F)C1 (stereo not given)	-11%	5%	-6%	8.2µM*	i	16µM*
Cc1ccc(-c2noc(CN(C3CCCCC3)S(=O)(=O)c3ccc(Cl)cc3)n2)cc1	-18%	-5%	·	?	·	26µM*
O=C(COc1ccc([N+](=O)[O-])cc1)N1CCN(c2nnc(-c3ccccc3)c3ccccc23)CC1	-8%	1%	·	8.2µM*	i	21µM*
O=C(Cc1ccccc1)NCC(=O)OC(c1ccccc1)c1ccccc1	-3%	4%	-22%[11.3 µM]	-22%	i	-17%
COCC1CCN(C(=O)c2ccc3nc(Cc4cccc(Cl)c4)oc3c2)CC1	-12%	-19%	·	18µM*	i	21µM*
Cc1ccc(CNc2nnc(C)c3nnn(Cc4ccc(F)cc4)c23)cc1	9%	-1%	0%	2%	i	?
NC(=O)C1=CC2C3C=CC2(O)C(=O)OC3O1 (stereo not given)	11µM*	13µM*	21µM*	5.8µM*	·	5.2µM*
O=C(NCCCN1CCOCC1)c1cccc(S(=O)(=O)N2CCc3ccccc32)c1	0%	0%	·	23µM*	i	?
COc1ccccc1-c1noc(CCC(=O)Nc2cccnc2)n1	-5%	-28%	·	?	i	-28%
Cc1cc(C(=O)NCC2CCC3(CCN(Cc4cc(F)ccc4F)CC3)O2)n(C)n1 (stereo not given)	·	·	·	?	i	-12%[9.04 µM]
Cc1cccc(C)c1NC(=O)NC1(C(=O)N2CCOCC2)CCCCC1	13%	-20%	-1%	-10%	i	1%
CC1(C)NC(=O)N(CC(=O)OCC(=O)Nc2cc(S(=O)(=O)N3CCCCCC3)ccc2Cl)C1=O	12%	2%	5%	-5%	i	6%
NC(COCc1ccccc1)c1csc(NC(=O)Nc2cccc(Cl)c2)n1 (stereo not given)	?	-112%	?	?	·	23µM*
